# Measured values taken from the supplement of paper PMC10127200.
# Several values for one entry are separate records, joined by “and”; a condition that tells them apart may be missing. Identical values can stand only once. Counter-ions that a name gives are not always drawn.
# Key:
# Experiment in all cases: Euclidean distance of Cell Painting phenotypic profile (signed KS, 77 features) to DMSO centroid (dimensionless distance); 5 or 10 uM (library dependent); higher = stronger phenotypic change vs DMSO (phenoactivity)
# Details in all cases: 48 h
# 786-O = system: 786-O
# Method in brief: (§1)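 Harmony extracted 77 features from 20X confocal images (9 fields/well) of stained cells, scoring each as a signed Kolmogorov-Smirnov statistic against same-plate vehicle wells. The cells, five cancer lines and a healthy fibroblast line, had received library compounds for 48 h at 10 or 5 uM depending on library, with 0.1% DMSO final. Phenoactivity is the Euclidean distance from each plate-position-corrected, correlation-weighted, top-dose replicate-averaged profile to the median vehicle profile.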
# A549 = system: A549
# Method in brief: as §1
# DU145 = system: DU145
# Method in brief: as §1
# FB = system: FB
# Method in brief: as §1
# HEPG2 = system: HEPG2
# Method in brief: as §1
# OVCAR4 = system: OVCAR4
# Method in brief: as §1
SMILES,Euclidean distance (786-O),Euclidean distance (A549),Euclidean distance (DU145),Euclidean distance (FB),Euclidean distance (HEPG2),Euclidean distance (OVCAR4)
CCCOc1ccc(S(=O)(=O)NCCC2CCCN2C)cc1-c1nc2c(CCC)nn(C)c2c(=O)[nH]1 (stereo not drawn) [Udenafil],1.13,1.12,1.49,1.77,1.61,1.41
Cc1nc(C)c(C)nc1C [Ligustrazine hydrochloride],0.557,0.605,0.684,0.693,0.523,0.693
O=c1oc2cc(O)ccc2s1 [Tioxolone],1.49,0.671,0.857,0.922,2.64,1.29
CC(C)CCNc1ncccc1C(=O)N1CCN(Cc2ccccc2)CC1,0.757,0.542,0.821,0.894,0.864,0.631
CC(C)N(CCCCOCC(=O)NS(C)(=O)=O)c1cnc(-c2ccccc2)c(-c2ccccc2)n1 [Selexipag],0.931,1.04,0.729,1.31,0.663,1.65
O=C(Nc1cc(C(F)(F)F)ccc1N1CCCCC1)c1ccncc1,0.961,1.47,0.983,0.794,0.96,1.67
O=C(Cn1cnnn1)N[C@@H]1C(=O)N2C(C(=O)O)=C(CSc3nncs3)CS[C@H]12 [Ceftezole sodium],0.633,1.39,1.36,0.846,0.929,0.929
Brc1c(NC2=NCCN2)ccc2nccnc12 [Brimonidine Tartrate],0.514,0.618,0.478,0.739,0.644,0.833
Oc1c(Cl)cc(Cl)c(Cl)c1Cc1c(O)c(Cl)cc(Cl)c1Cl [Hexachlorophene],2.16,1.62,1.19,3.31,2.53,1.64
CCN(CC)C(=O)[C@@]1(c2ccccc2)C[C@H]1CN [Levomilnacipran Hydrochloride],0.986,0.786,1.17,1.23,0.649,0.997
COc1cc2nccc(Oc3ccc(NC(=O)NC4CC4)c(Cl)c3)c2cc1C(N)=O [Lenvatinib (E7080)],2.11,0.779,1.02,3.36,1.02,1.33
CN1CCN(c2c(F)cc3c(=O)c(C(=O)O)cn4c3c2OCN4C)CC1 [Marbofloxacin],0.878,0.762,0.494,1.1,1.53,0.752
CCNC(=O)Nc1ccc(-c2nc3c(c(N4CCOC[C@@H]4C)n2)CCN(C2COC2)C3)cc1,3.58,3.22,1.78,4.11,3.1,4.55
c1cc(CN2CCCNCCNCCCNCC2)ccc1CN1CCCNCCNCCCNCC1 [Plerixafor (AMD3100)],0.664,1.12,0.673,0.848,0.976,1.03
O=C1CC[C@H](N2Cc3c(OCc4ccc(CN5CCOCC5)cc4)cccc3C2=O)C(=O)N1 [Iberdomide(CC220)],1.05,1.02,0.711,1.32,1.24,0.967
O=C1NC(=O)C(=Cc2ccc(-c3ccc(F)cc3)o2)S1 (stereo in doubt),1.04,0.938,1.43,1.29,0.808,1.33
Cc1cn([C@H]2C[C@H](N=[N+]=[N-])[C@@H](CO)O2)c(=O)[nH]c1=O [Zidovudine],1.52,0.708,1.19,1.2,1.54,0.957
CC(=O)OCC(=O)[C@H]1CC[C@H]2[C@@H]3CCC4=CC(=O)CC[C@]4(C)[C@H]3CC[C@]12C [Deoxycorticosterone acetate],0.997,0.852,0.854,1.02,0.569,1.51
COc1cccc2c1C(=O)c1c(O)c3c(c(O)c1C2=O)C[C@@](O)(C(=O)CO)C[C@@H]3O[C@H]1C[C@H](N)[C@@H](O)[C@H](C)O1 [Epirubicin HCl],3.54,4.33,3.92,5.12,4.78,4.83
Cn1cncc1[C@@](N)(c1ccc(Cl)cc1)c1ccc2c(c1)c(-c1cccc(Cl)c1)cc(=O)n2C [Tipifarnib],2.23,2.94,2.5,2.31,1.91,2.15
CC1OC2(CS1)CN1CCC2CC1 (stereo not drawn) [Cevimeline],1.52,1.3,0.896,1.55,0.72,1.48
CC1(C)CCC(C)(C)c2cc(NC(=O)c3ccc(C(=O)O)cc3)ccc21 [Tamibarotene],1.13,1.55,1.77,3,0.884,1.24
O=C(O)COC(=O)Cc1ccccc1Nc1c(Cl)cccc1Cl [Aceclofenac],1.26,0.455,1.1,0.795,0.607,0.86
CN1CCC(=C2c3ccccc3C=Cc3ccccc32)CC1 [Cyproheptadine HCl],1.25,0.786,1.84,2.04,2.64,1.39

SMILES,Euclidean distance (786-O),Euclidean distance (A549),Euclidean distance (DU145),Euclidean distance (FB),Euclidean distance (HEPG2),Euclidean distance (OVCAR4)
CC/C(=C(/CC)c1ccc(O)cc1)c1ccc(O)cc1 [Diethylstilbestrol],0.795,0.688,0.96,0.826,0.721,0.682
O=C1Nc2ccc(I)cc2/C1=C/c1cc(Br)c(O)c(Br)c1,1.58,0.975,0.984,1.02,0.668,1.3
COC1=C2C[C@@H](C)C[C@H](OC)[C@H](O)[C@@H](C)/C=C(\C)[C@H](OC(N)=O)[C@@H](OC)/C=C\C=C(/C)C(=O)NC(=CC1=O)C2=O [Geldanamycin],2.87,3.3,3.52,3.35,1.8,2.91
CCc1cc(/C(C)=N/OCc2ccc(C3CCCCC3)c(C(F)(F)F)c2)ccc1CN1CC(C(=O)O)C1 [BAF312 (Siponimod)],1.61,1.05,1.31,0.66,0.538,1.25
COc1ccc([C@@H]2CC(=O)c3c(O)cc(O)cc3O2)cc1O [Hesperetin],1.32,0.944,1.21,1.47,1.37,1.23
C#C[C@]1(O)CC[C@H]2[C@@H]3CCC4=CCCC[C@@H]4[C@H]3C(=C)C[C@@]21CC [Desogestrel],0.933,0.431,0.928,0.753,0.742,0.826
CCc1ccc(OCc2ccccc2C(=O)Nc2ccc3nc(C)cc(N)c3c2)cc1,4.35,4.14,3.63,5.25,5.11,4.53
CN(C)CCOC(c1ccc(Cl)cc1)c1ccccn1 (stereo not drawn) [CarbinoxaMine Maleate],1.32,0.778,1.98,1.44,0.691,0.935
N#Cc1cnc(Nc2cc(NC[C@H]3CNCCO3)c(C(F)(F)F)cn2)cn1,3.22,2.16,2.89,3.11,2.5,1.99
CC(=O)c1c(C)c2cnc(Nc3ccc(N4CCNCC4)cn3)nc2n(C2CCCC2)c1=O,5.92 and 5.88,3.42 and 3.04,5.03 and 4.42,6.3 and 5.78,5.39 and 4.73,5.52 and 5.47
COc1nccnc1NS(=O)(=O)c1ccc(N)cc1 [Sulfalene(SMPZ)],0.789,1.44,1.18,1.41,0.406,0.917
CCOc1cc(CC(=O)N[C@@H](CC(C)C)c2ccccc2N2CCCCC2)ccc1C(=O)O [Repaglinide],1.98,0.783,1.26,1.42,1.04,1.55
Cc1c(O)c(=O)ccn1C [Deferiprone],1.58,0.809,1.07,1.18,0.561,0.947
CCN(CC)CCOC(=O)c1ccc(N)cc1 [Procaine HCl],0.661,0.741,0.744,0.877,0.478,0.916
C[C@H]1c2cccc(O)c2C(=O)C2=C(O)[C@]3(O)C(=O)C(C(N)=O)=C(O)[C@@H](N(C)C)[C@@H]3[C@@H](O)[C@@H]21 [Doxycycline],1.5,1.3,0.845,0.954,0.564,1.67
COc1ccc2ccc(=O)oc2c1CC=C(C)C [Osthole],1.34,0.749,0.86,1.14,0.394,0.956
CCCN(CCC)S(=O)(=O)c1ccc(C(=O)O)cc1 [Probenecid],1.08,0.549,1.42,0.831,0.652,1.69
CNCCc1ccccn1 [Betahistine],1.31,0.763,0.72,1.01,0.628,0.854
Clc1ccc(C(Cn2ccnc2)OCc2ccc(Sc3ccccc3)cc2)c(Cl)c1 (stereo not drawn) [Fenticonazole Nitrate],1.13,0.887,1.51,1.21,2.16,1.35
C=C1C(=O)O[C@H]2[C@H]1CC/C(C)=C/CC[C@@]1(C)O[C@@H]21 [(-)-Parthenolide],3.29,1.26,3.27,2.7,1.55,1.16
Cc1nn(-c2ccccc2)c(C)c1C=NN1CCN(Cc2ccccc2)CC1,1.24,1.25,0.724,0.733,1.16,1.34
Clc1ccc(Cn2c(CN3CCCC3)nc3ccccc32)cc1 [Clemizole],1.07,0.265,1.22,0.972,0.65,0.648
CCC1(O)C(=O)OCc2c1cc1n(c2=O)Cc2c-1nc1ccccc1c2CCNC(C)C (stereo not drawn) [Belotecan (CKD-602) hydrochloride],4.55,3.8,3.52,3.19,3.12,3.62
CN(C)CCOC(=O)C(c1ccccc1)C1(O)CCCC1 (stereo not drawn) [Cyclopentolate Hydrochloride],1.16,0.28,0.841,1.15,0.601,1.57
